Experimental findings from PubChem BioAssay AID1865 (National Center for Advancing Translational Sciences (NCATS), 2009) are described below.

The campaign covered roughly 280,000 compounds. About 540 (0.19%) were called active. Another 2% or so got no clear call; they are omitted. The sample holds actives, similar compounds and a random draw of the others, so the mix is not that of the screen. Unmarked numbers belong to inactive results. Calls follow the shape of the dose curve; as a rule, active = well fitted activation curve with a large enough effect; inconclusive = small, poorly fitted or top-dose-only effect; inactive = flat fitted curve, though single readings scatter.
Potency is read from the fitted curve at half-maximal effect.

This test is described as follows: Quantitative High-Throughput Screen for Regulators of Epigenetic Control. Also: nearly all actives have a fitted effect of over 60% in size. As to GFP activation: % of control where 0% means no effect. The following applies: murine LDR cells, GFP reporter derepression, 30 h; series mostly up to 53.9 µM; GFP activation: at the top concentration. The text has this:
NIH Molecular Libraries Screening Centers Network [MLPCN] NIH Chemical Genomics Center [NCGC] MLSCN Grant: 1 X01 MH079860-01 Assay Provider: Elisabeth D. Martinez, University of Texas SW Medical Center NCGC Assay Overview: The Locus Derepression (LDR) assay detects the derepression or induction of a GFP reporter that is stably integrated in a genomic region of murine cells that is presumably silenced. Transcription of the GFP reporter is controlled by a CMV promoter, which normally is constitutively active. However, this cell line, termed LDR, was selected for lack of constitutive production of GFP. GFP production can be induced by incubating the cells with histone deacetylase or DNA methyltransferase inhibitors (Martinez et al., 2006). Compounds that derepress or induce this reporter locus are identified by enumerating GFP positive cells using a laser-scanning microplate cytometer (Auld et al., 2006). This assay was screened against the MLSMR earlier (AID 597; (Johnson et al., 2008) and has been rescreened here against the expanded collection.
NCGC Assay Protocol Summary: Three hundred LDR cells in 5 uL per well were dispensed into black, clear-bottom 1536-well plates. Twenty-three nL compound was transferred to the assay plate and cells were incubated 30 hours at 37 C. Medium was removed, cells were washed two times with PBS, and GFP-positive cells were enumerated as fluorescent objects between the sizes of 20 to 120 um width and depth using an Acumen Explorer. References Auld, DS, Johnson, RL, Zhang, YQ, Veith, H, Jadhav, A, Yasgar, A, Simeonov, A, Zheng, W, Martinez, ED, Westwick, JK, Austin, CP, Inglese, J (2006). Fluorescent protein-based cellular assays analyzed by laser-scanning microplate cytometry in 1536-well plate format. Methods Enzymol 414: 566-89. Johnson, RL, Huang, W, Jadhav, A, Austin, CP, Inglese, J, Martinez, ED (2008). A quantitative high-throughput screen identifies potential epigenetic modulators of gene expression. Anal Biochem 375: 237-48. Martinez, ED, Dull, AB, Beutler, JA, Hager, GL (2006). High-content fluorescence-based screening for epigenetic modulators. Methods Enzymol 414: 21-36.
As for `CCCC(=O)Nc1cc(C(=O)NCc2ccc(OC)cc2)ccc1S(=O)(=O)c1ccc(Cl)cc1`, the “GFP activation” value was 1.06%.

Regarding `O=C(N/N=C/C=C/c1ccco1)c1cccs1`, the Potency was 17.8 µM (active).

As for `Cc1c(-c2nsc(NC(=O)c3cccc(Cl)c3)n2)nnn1-c1ccccc1C(F)(F)F`, the “GFP activation” value was -3.14%.

Turning to `O=C(c1cccs1)N1CCCC(c2nc(-c3ccc(F)cc3)no2)C1` (configuration not stated), the “GFP activation” value is -1.01%.

For `CCCC(=O)Nc1nnc(-c2ccccc2)o1`, the “GFP activation” value is 1.08%.

Consider `COc1ccc(CCn2cc3c(c2-c2ccc(Br)cc2)c(=O)n(C)c(=O)n3C)cc1OC`, for which the “GFP activation” value was -2.56%.

On to `Cc1ccccc1C(=O)Nc1nnc(S(=O)(=O)N(C)c2ccc(Cl)cc2)s1`, for which the “GFP activation” value is 3.16%.

On to `Cn1cc(/C=C/c2nc3ccccc3c(=O)n2-c2cccc([N+](=O)[O-])c2)c2ccccc21`, for which the “GFP activation” value is 0.971%.

With `Cc1c(Cl)cccc1NC(=O)N1CCN(C(=O)c2nsc3ccccc23)CC1`, the “GFP activation” value is 5.4%.

As for `CC(C)CCN(C(=O)Nc1ccc(Cl)c(Cl)c1)C(C)c1cccs1` (configuration not stated), the “GFP activation” value is -0.998%.

Turning to `CN(C)c1ccc(/C=C2\NC(=S)N(Cc3ccccc3)C2=O)cc1`, the Potency is 7.08 µM (active).

With `COc1ccc(-n2nnc(-c3nsc(NC(=O)c4ccc(C)c(C)c4)n3)c2C)cc1Cl`, the “GFP activation” value was -3.18%.

Take `COc1ccc(S(=O)(=O)c2c(Nc3cccc(Cl)c3)sc(C(=O)c3ccccc3)c2N)cc1`: the “GFP activation” value was 0%.

For `COc1cccc(N=C2SC(C(=O)Nc3cccc(Cl)c3)CC(=O)N2C)c1` (configuration not stated), the “GFP activation” value was -1.59%.

With `COc1ccc(OCCCn2c(C)nc3cc(C)c(C)cc32)cc1`, the “GFP activation” value was -0.78%.

Turning to `CSc1ccccc1-c1nnc(NC(=O)c2ccc3c(c2)OCCO3)o1`, the “GFP activation” value is -1.64%.

Turning to `Cc1ccc(NC(=O)CSc2nc3ccccc3c3nc(CCn4cncc4C)nn23)cc1F`, the “GFP activation” value is 11.5%.

`O=C(Nc1ccc(Br)cc1)c1cc2nc(-c3ccccc3)cc(-c3ccccc3)n2n1`: the “GFP activation” value was -1.59%.

As to `CCC(C(=O)Nc1cccc(Cl)c1C)n1nc(-c2ccc(C)cc2)ccc1=O` (configuration not stated), the “GFP activation” value was -5.49%.

Take `Cc1ccc(Cl)cc1N1CCN(C(=O)c2cnc3c(-c4ccc(F)cc4)c(C)nn3c2C)CC1`: the “GFP activation” value was 0.833%.

As for `Nc1c(C(=O)c2cccs2)sc2nsc(SCCN3CCCCC3)c12`, the Potency was 3.55 µM (active).

Regarding `CCC(Sc1nc2n[nH]c(C)c2c(=N)n1-c1ccccc1Cl)C(=O)N(CC)CC` (configuration not stated), the “GFP activation” value is 0%.

Consider `COc1cccc(-c2nnc(SCC(=O)N3CCC(C)CC3)o2)c1`, for which the “GFP activation” value was -1.77%.

As to `COC(=O)c1ccc(C2C(C(=O)Nc3ccccc3)=C(C)Nc3nc4ccccc4n32)cc1` (configuration not stated), the “GFP activation” value is 0%.

In the case of `COc1cc(OC)c(OC)cc1/C=C/c1nc2cc3ccccc3cc2c(=O)n1-c1ccc(F)c(Cl)c1`, the “GFP activation” value is 0.436%.

As for `COc1cccc(C(=O)NC2(C(F)(F)F)C(=O)Nc3c2c(=O)[nH]c(=O)n3-c2ccc(C)cc2)c1` (configuration not stated), the “GFP activation” value is 0%.

As for `CCOC(=O)CNC(=O)c1cc2c(=O)n3cccc(C)c3nc2s1`, the “GFP activation” value is -0.885%.

`Cc1cs/c(=N\N=C\c2ccc(O)cc2)n1Cc1ccco1`: the “GFP activation” value was -1.92%.

As for `CC1Cc2cc(S(=O)(=O)CCC(=O)Nc3ccc(F)c(Cl)c3)ccc2N1C(=O)C1CC1` (configuration not stated), the “GFP activation” value is -0.364%.

With `O=C(NCc1ccc2c(c1)CCN2C(=O)c1ccccc1)c1ccccc1`, the “GFP activation” value was -0.465%.

Turning to `Cc1ccc(Cl)cc1N(C)C(=O)C1CCCN(c2ncnc3onc(-c4ccc(F)cc4)c23)C1` (configuration not stated), the “GFP activation” value is -0.432%.

Take `CC(=O)c1ccc(NC(=O)CCc2nc(-c3ccc(C)cc3)no2)cc1`: the “GFP activation” value is -1.54%.

On to `CCOc1ccc(NC(=O)c2cc3c(=O)n(Cc4cccs4)ccc3nc2C)cc1`, for which the “GFP activation” value was 0%.

In the case of `CN(C)S(=O)(=O)c1cccc(NC(=S)NCc2ccc3c(c2)OCO3)c1`, the “GFP activation” value was 0.935%.

In the case of `CNC(=S)NNC(=O)c1oc2nc(-c3ccccc3)cc(-c3ccco3)c2c1N`, the Potency was 15.8 µM (active).

Consider `Fc1ccc(-n2ncc3c(Nc4ccc(Oc5ccccc5)cc4)ncnc32)cc1`, for which the “GFP activation” value is 2.05%.

As for `O=C1NCC(=O)N(Cc2ccccc2)/C1=C/c1ccccc1`, the “GFP activation” value was -0.292%.

With `CCOC(=O)CC1C(=O)NCCN1C(=O)COc1ccc(Br)cc1C` (configuration not stated), the “GFP activation” value was -3.32%.

On to `CCOC(=O)c1ccc(NC(=O)CC2C(=O)N(c3ccccc3)C(=O)N2Cc2cccs2)cc1` (configuration not stated), for which the “GFP activation” value was -0.348%.

Regarding `COc1ccc(Br)cc1/C=N/n1c(C)nnc1C`, the “GFP activation” value is 4.97%.

With `CCCCCn1c(=O)[nH]c2cc(C(=O)Nc3ccc(F)cc3)ccc2c1=O`, the “GFP activation” value is -4.84%.

Regarding `Cc1cc(Cl)ccc1NC(=O)Cc1ccc(NC(=O)N2CCCCc3ccccc32)cc1`, the “GFP activation” value was 0%.

Regarding `Cc1ccc(SCC(=O)Nc2ccc3oc(-c4ccccc4F)nc3c2)cc1`, the “GFP activation” value was 16.1%.

`Cc1ccc(S(=O)(=O)c2nc(-c3ccco3)oc2SCC(=O)Nc2ccc(F)cc2)cc1`: the “GFP activation” value was 11.1%.

Regarding `COc1ccc(OCc2cn3c(C)cc(C)nc3n2)cc1`, the “GFP activation” value is -0.866%.

Regarding `CC(C)(C)OC(=O)N1CCC(c2c(C(=O)N3CCN(c4cccc(Cl)c4)CC3)cnn2-c2cccc(Cl)c2)CC1`, the “GFP activation” value is -1.27%.

`CC1(C)N=C(SCc2ccccc2Cl)c2ccccc2N1`: the “GFP activation” value was 0%.

Consider `Cc1ccc(C)c(N2CCN(C(=O)Cn3nc(C)c4sc5ccccc5c4c3=O)CC2)c1`, for which the “GFP activation” value was -2.4%.

For the compound `Cc1ccc(-c2cc(C(=O)N/N=C/C=C/c3ccco3)c3ccccc3n2)cc1C`, the “GFP activation” value is 2.16%.

Consider `COc1ccccc1Nc1nc(N)nc(N)c1S(=O)(=O)c1ccccc1`, for which the “GFP activation” value was -1.08%.

For the compound `Cc1c(Cl)cccc1NC(=O)Cn1cc(C(=O)c2cccs2)c2ccccc21`, the “GFP activation” value was 2.88%.

Take `Cc1ccc2nc(-c3ccncc3)cc(C(=O)Nc3ccc4c(c3)OCCO4)c2c1`: the “GFP activation” value was 2.23%.

Consider `COc1cccc(Cn2c(CNS(=O)(=O)c3ccc(Cl)s3)nc3cccnc32)c1`, for which the “GFP activation” value is 1.14%.

For `COc1cccc(C(=O)Nc2ccc(-c3cc(C(F)(F)F)nn3-c3ccccc3)cc2)c1`, the “GFP activation” value is 1.08%.

As for `COc1cc2[nH]c(=O)n(Cc3ccc(C(=O)NCc4ccc(C)cc4)cc3)c(=O)c2cc1OC`, the “GFP activation” value is 6.33%.

As to `Cc1ccc2nc(/C(C#N)=C\c3ccc(OC(=O)c4cccs4)cc3)[nH]c2c1`, the “GFP activation” value is 5.06%.

As for `O=S(=O)(c1ccc2nc(NCc3ccccc3Cl)ccc2c1)N1CCCCC1`, the “GFP activation” value was -1.46%.

With `NNC(=O)c1oc2nc(-c3ccccc3)cc(-c3ccco3)c2c1N`, the “GFP activation” value is 0.0322%.

Regarding `COc1ccc(-c2cccc(NS(=O)(=O)c3cc(C)c(OC)c(C)c3C)c2)nn1`, the “GFP activation” value was 1.69%.

Consider `CSc1ccc(C2c3c(oc4ccccc4c3=O)C(=O)N2CCCN2CCOCC2)cc1` (configuration not stated), for which the “GFP activation” value was -0.962%.

With `Cc1ccc2nc(-c3ccccn3)cc(C(=O)Nc3ccc4c(c3)OCO4)c2c1`, the Potency was 15.8 µM (active).

As for `Cc1c(CNC(C)c2ccccc2)c(C(=O)O)c(C)n1Cc1c(F)cccc1Cl` (configuration not stated), the “GFP activation” value was 0.98%.
